Most compounds without a hit are left out; they make up all but 3.5% or so of the library.
TEAD-YAP block – TEAD-YAP interaction inhibition, primary screen, TEAD-YAP interaction inhibitor project, luminescence, HEK-TIYL cells | 640,000 compounds, 1.4% hits | TEAD-Gal4/YAP UAS-luciferase luminescence | inhibition, % at 9.12 µM; in the data active = inhibition above about 32%;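 also: 0% = median of test compound wells and 100% = reference inhibitor wells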
MITF inh – MITF inhibitors, primary screen, biochemical, AlphaScreen, human. Microphthalmia-associated transcription factor (Homo sapiens), O75030. inhibition, % at 2.6 µM. AlphaScreen MITF homodimerization, bead proximity signal. 650,000 compounds, 0.91% hits. AID 1259374, 2018; in the data active = inhibition above about 50%;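 also: 0% = vehicle wells with protein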
Target sequence (O75030 whole entry, looked up): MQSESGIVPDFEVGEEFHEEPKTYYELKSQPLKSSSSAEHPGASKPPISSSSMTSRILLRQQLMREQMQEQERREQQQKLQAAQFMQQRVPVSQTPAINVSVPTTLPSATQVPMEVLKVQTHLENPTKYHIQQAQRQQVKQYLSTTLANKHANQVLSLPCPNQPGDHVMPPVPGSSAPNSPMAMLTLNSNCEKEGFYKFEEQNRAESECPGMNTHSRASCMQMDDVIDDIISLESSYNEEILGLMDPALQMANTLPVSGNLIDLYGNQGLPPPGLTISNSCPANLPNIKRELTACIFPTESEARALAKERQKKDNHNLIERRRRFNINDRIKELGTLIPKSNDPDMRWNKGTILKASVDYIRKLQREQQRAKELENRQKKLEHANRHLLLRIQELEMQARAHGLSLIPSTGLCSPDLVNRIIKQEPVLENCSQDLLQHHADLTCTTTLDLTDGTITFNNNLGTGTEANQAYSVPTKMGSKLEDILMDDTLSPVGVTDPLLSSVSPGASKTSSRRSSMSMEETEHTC
FBW7 act – FBW7 E3 ligase activators, primary screen, biochemical, AlphaScreen, human | AlphaScreen FBW7–phospho-cyclin E peptide binding, activator screen | normalized activity (activation), % at 26.1 µM | 650,000 compounds, 0.13% hits | AID 1259310, 2017; in the data active = normalized activity above about 1.9%;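 also: purified mutant Fbw7 with reduced substrate affinity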
GPR151 ag – activators of human GPR151, primary screen, cell-based, PathHunter beta-arrestin, luminescence; G-protein coupled receptor 151 (Homo sapiens), Q8TDV0; PathHunter beta-arrestin GPR151 cells; activation, % at 11.2 µM; 650,000 compounds, 1% hits; AID 1508602, 2020; in the data active = activation above about 4.9%;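 also: 0% = median of compound wells and 100% = cells with positive control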
* hit, by the source's call.

SMILES	TEAD-YAP block	MITF inh	FBW7 act	GPR151 ag
Cc1ccc(F)cc1NC(=O)c1cc2ccccc2oc1=O	-7	13	1	-1
CC(Oc1ccc2c(c1)CCC2)C(=O)NNC(=S)Nc1ccc(S(N)(=O)=O)cc1 (configuration not stated)	3	23	1	0
C=C1/C(=C\C=C2/CCCC3(C)[C@@H]([C@H](C)CCCC(C)(C)O)CC[C@@H]23)C[C@@H](O)C[C@@H]1O (some centres not stated)	37*	-2	0	0
Fc1ccc(C2Nc3ccc(OC(F)(F)F)cc3C3C=CCC32)cc1 (configuration not stated)	2	8	0	0
O=C(Nc1ccc(F)c([N+](=O)[O-])c1)c1ccc(-c2cccc(Cl)c2)o1	20	19	0	-1
C/C(=N\NC(=O)c1cc(-c2cccnc2)nc2ccccc12)c1ccccc1O	41*	6	0	2
O=C(O)CCC(=O)N(Cc1cccnc1)Cc1cccc(F)c1	49*	8	0	0
CCOc1cccc(/C=C2/NC(=S)NC2=O)c1O	51*	11	0	-2
Cc1nc(N2CCN(C)CC2)c2c(C)c(C(=O)Nc3ccc(F)cc3F)sc2n1	7	5	0	3
NC(=O)c1ccccc1Nc1cc(NC(=O)Cc2ccc(F)cc2)ncc1C(F)(F)F	95*	18	0	2
COc1cccc(Nc2nc(N3CCN(C)CC3)nc3c2cnn3C)c1	43*	18	1	4
O=C(Nc1ccc(Cc2ccncc2)cc1)c1ccc(Cl)cc1Cl	38*	5	0	-1
CCC(CO)NC(=O)c1cnc2sc(C)c(C)n2c1=O (configuration not stated)	-3	13	0	-1
COc1ccccc1OCc1nnc(SCC(=O)N(C)C)o1	-8	-5	1	0
CCN1/C(=C/c2cc[n+](C)cc2)C=Cc2cc(OC)ccc21	8	5	0	0
c1ccc(CN2CCN(Cc3nnnn3CC3CCCO3)CC2)cc1 (configuration not stated)	4	10	1	0
O=C1/C(=C/c2cccnc2)SC(=S)N1Cc1cccnc1	33*	25	0	4
O=C(Cc1ccc(F)cc1)N/N=C/c1c(O)n(-c2ccccc2Cl)c(=O)c2ccccc12	60*	19	-1	-2
COc1ccc(Nc2nc(N3CCCCC3)nc3[nH]ncc23)cc1	40*	7	1	1
O=C1CCCN1CCCNc1nc(Nc2cnccn2)nc2c1ncn2-c1ccsc1	75*	4	0	-1
CCOc1cc(C=O)cc(Cl)c1OC(=O)c1ccc([N+](=O)[O-])cc1	2	16	0	0
CCc1ccc(N(CC(=O)Nc2ccc(C)c(Cl)c2)S(C)(=O)=O)cc1	-42	0	0	3
c1ccc(Nc2ncn(-c3ccnc(Nc4ccc(N5CCOCC5)cc4)c3)n2)cc1	37*	5	0	0
c1ccc(-c2ncn(-c3ccc(Nc4cc(-c5cccc(N6CCOCC6)c5)ccn4)cc3)n2)nc1	78*	12	0	0
CC(C)Oc1ccc(N2CC(C(=O)OCC(=O)Nc3ccc(F)cc3)CC2=O)cc1 (configuration not stated)	8	10	1	-1
SMILES	TEAD-YAP block	MITF inh	FBW7 act	GPR151 ag
COc1cc(Cl)cc(/C=N/NC(=O)c2ccccc2O)c1O	75*	45	-3	0
CNC(=O)C(NC(=O)c1ccccc1)=C1CCCCC1	43*	-3	0	-1
Cc1ccc(C(=O)Nc2nc(Cl)c(C#N)s2)cc1	71*	2	0	-12
Cc1ccc2nc(-c3ccc(NC(=O)Cc4ccccc4)cc3)sc2c1	-18	-4	0	1
CC(=O)c1ccc(S(=O)(=O)N(C)CC(=O)/C=C2/N(C)c3ccccc3C2(C)C)cc1	38*	4	0	1
COc1ccc(-c2nc(NCCO)c3ncn(C(C)C)c3n2)cc1	8	5	0	1
CCOc1cccc(/C=N/NC(=O)c2cc(-c3cccc([N+](=O)[O-])c3)n[nH]2)c1O	60*	41	0	0
CSc1cccc(C(=O)N2CC(=O)Nc3ccccc32)c1	43*	-5	0	0
CCCS(=O)(=O)c1ncc(Cl)c(C(=O)Nc2ccc(CC)cc2)n1	27	5	0	1
CC1=C(C(=O)OC2CCCCC2)C(c2cccnc2)C2=C(CC(c3ccc(Cl)cc3)CC2=O)N1 (configuration not stated)	38*	-4	0	0
COc1ccc(CSc2n[nH]c(C)n2)cc1	64*	7	0	0
Cc1ccc(-c2nc(Nc3ccccc3)s[n+]2CS(=O)(=O)c2ccccc2)cc1	66*	9	0	-5
O=C1Nc2ccccc2/C1=N\N=C\c1ccc(O)c(O)c1O	0	58*	0	0
NC(=O)C1CCN(CC(=O)Nc2c3c(nc4ccccc24)CCC3)CC1	3	0	0	-1
CC(=O)OC12CO[C@@H]1C[C@H](O)[C@@]1(C)C(=O)[C@H](O)C3=C(C)[C@@H](OC(=O)[C@H](O)[C@@H](NC(=O)OC(C)(C)C)c4ccccc4)CC(O)([C@@H](OC(=O)c4ccccc4)[C@H]21)C3(C)C (some centres not stated)	51*	8	0	-2
OCc1ccc(-c2cnc3ccc(NC4CCC(O)CC4)nn23)cc1 (configuration not stated)	51*	9	0	2
COc1ccc(C(=O)NC(c2ccccc2OC)c2cc(Cl)c3cccnc3c2O)cc1 (configuration not stated)	16	5	0	0
COc1ccc(C(=O)[C@@H]2[C@@H](c3ccsc3)C(C#N)(C#N)[C@H]3C=Cc4ccccc4N23)cc1	60*	15	0	4
CC(C)(C)c1ccccc1OCC(=O)Nc1nccs1	5	-13	0	-1
Oc1ccc(-c2cnc(-c3ccc(O)cc3)nc2)cc1	95*	4	0	-2
Cc1cc(CSC(=N)N)c(O)c(C(C)(C)C)n1	7	10	0	1
Cc1cc2c(=O)n(CC(=O)NCCC3=CCCCC3)cnc2s1	-20	12	0	-1
COc1ccc(N2C(N)=C(C#N)C(c3cc(OC)c(OC)c(OC)c3)C3=C2CCCC3=O)cc1 (configuration not stated)	54*	8	0	1
O=C1Nc2ccccc2/C1=C/C=C/c1ccco1	-66	8	0	1
O=C1NC(=O)C(Nc2ccc(C(=O)O)cc2)S1 (configuration not stated)	-2	5	0	-1
SMILES	TEAD-YAP block	MITF inh	FBW7 act	GPR151 ag
Oc1c(C(c2ccccn2)N2CCCC2)cc(Cl)c2cccnc12 (configuration not stated)	29	79*	0	-1
CS(=O)(=O)N(CC(=O)Nc1ccc(OCc2ccccc2)cc1)C1CCCCC1	9	15	0	0
CC(=O)c1cccc(-c2nc(NCc3cccnc3)c3ncn(C(C)C)c3n2)c1	59*	3	0	4
Cc1cccc(NC(=O)C(C)N2Cc3ccccc3C2=O)n1 (configuration not stated)	5	5	0	2
O=C(CCC1CCCN(Cc2cccc(O)c2)C1)NCc1ccccc1F (configuration not stated)	-3	2	1	0
O=C(CN1C(=O)c2cccc3cccc(c23)C1=O)NO	-19	-3	0	3

Bioassay records as filed in PubChem.
